Experiment [1] in a line: qHTS assay for small molecule agonists of the p53 signaling pathway (AID 651631; calls by dose curve; also: nearly all actives have a fitted effect of over 15% in size). Particulars: HCT-116 p53RE-bla reporter, beta-lactamase FRET ratio, 16 h; series mostly up to 73.3 µM. The gist of the method:
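Agonist mode screen using a stably integrated beta-lactamase gene under p53 response elements in HCT-116 cells. Compound exposure lasts 16 h at 37 °C; fluorescence intensity is measured following 2 h FRET substrate loading.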
Background: In qHTS, concentration-response curves come from the screen itself.

Experiment [2] is described as follows: qHTS assay for small molecule agonists of the p53 signaling pathway - cell viability (AID 651633; calls by dose curve; also: nearly all actives have a fitted effect of over 30% in size; also: potency is read from the fitted curve at half-maximal effect). The following applies: p53RE-bla HCT-116 viability, ATP luminescence, 16 h; series mostly up to 83.3 µM. The procedure, abridged:
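p53RE-bla cells, seeded at 4,000 per well and rested 5 h at 37 C/5% CO2, received compounds in DMSO for 16 h at 37 C. CellTiter-Glo was then added, and luminescence was read after 30 min at room temperature to gauge cytotoxicity.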

Experiment [3] is described as follows: qHTS assay for small molecules that induce genotoxicity in human embryonic kidney cells expressing luciferase-tagged ATAD5 - cell viability (AID 651634; calls by dose curve; also: nearly all actives have a fitted effect of over 25% in size). Particulars: HEK293T ATAD5-luc cells viability, CellTiter-Fluor, 15.5 h; series mostly up to 83.3 µM. The procedure, abridged:
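HEK293T cells expressing luciferase-tagged ATAD5 were exposed to compound or DMSO for 15.5 hr at 37C, 5% CO2. Viability was then read as live-cell protease activity by CellTiter-Fluor fluorescence after 30 min at 37C.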

Experiment [4] in a line: qHTS assay for small molecule disruptors of the mitochondrial membrane potential - cell viability (AID 720634; calls by dose curve;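 also: human HepG2 liver cancer cells; nearly all actives have a fitted effect of over 20% in size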). Particulars: HepG2 viability, ATP luminescence (CellTiter-Glo), 1 h; series mostly up to 83.2 µM. The procedure, abridged:
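HepG2 cells seeded overnight at 37 C, then exposed to compound or DMSO for 1 hr at 37 C, 5% CO2. m-MPI dye added, then CellTiter-Glo for 30 min at room temperature; viability read as ATP luminescence.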

The nature of experiment [5]: qHTS assay for small molecule disruptors of the mitochondrial membrane potential (AID 720635). Also: potency is read from the fitted curve at half-maximal effect. Particulars: HepG2 mitochondrial membrane potential, Mito-MPS dye ratio; series mostly up to 83.2 µM. The procedure, abridged:
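HepG2 cells (2,000/well) attached overnight at 37C, then took compound for 1 hr at 37C, 5% CO2. Mito-MPS dye was added for 30 min; fluorescence was read at 490/535 nm (monomers) and 540/590 nm (aggregates).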

Experiment [6] is described as follows: qHTS assay to test for compound auto fluorescence at 590 nm (red) in HepG2 cells (AID 720674). Particulars: HepG2 autofluorescence, red 540/590 nm, 1 h; series mostly up to 91.3 µM. The gist of the method:
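Intrinsic compound fluorescence in the red window (Ex/Em 540/590 nm) is measured in attached HepG2 cells exposed for 1 hr, DMSO vehicle as baseline, benchmarked to Rose Bengal sodium.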

Experiment [7] can be described thus: qHTS assay to test for compound auto fluorescence at 535 nm (green) in HepG2 cells (AID 720675). Particulars: green autofluorescence 485/535 nm, 1 h; series mostly up to 91.3 µM.
A short description of experiment [8]: qHTS assay to test for compound auto fluorescence at 460 nm (blue) in HEK293 cells (AID 720678). The following applies: blue autofluorescence 405/460 nm; series mostly up to 91.3 µM. The gist of the method:
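After cell attachment (4-5 hr, 37C), compounds were pinned onto HEK293 monolayers in 10% dialyzed FBS medium. The blue channel (405/460 nm) was read following overnight culture. Equivalency was calculated against triamterene.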

Experiment [9] can be described thus: qHTS assay for small molecules that induce genotoxicity in human embryonic kidney cells expressing luciferase-tagged ATAD5 (AID 651632). Also: nearly all actives have a fitted effect of over 15% in size. Particulars: HEK293T ATAD5-luciferase induction, 16 h; series mostly up to 83.3 µM. The procedure, abridged: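 HEK293T cells carrying a luciferase reporter tagged to ATAD5 were exposed to compound or DMSO vehicle for 16 hr at 37C, 5% CO2. Amplite was added, and after 30 min at room temperature luciferase activity was read as a marker of ATAD5 induction.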

Experiment [10] in a line: qHTS assay to test for compound auto fluorescence at 590 nm (red) in HEK293 cells (AID 720679). Particulars: red autofluorescence 540/590 nm; series mostly up to 91.3 µM. The gist of the method: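 Plates of HEK293 cells (10% dialyzed FBS) are treated with 23 nL compound or DMSO vehicle after a 4-5 hr attachment period, incubated overnight at 37C, and read for red fluorescence at 540/590nm.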

Values without a mark were called inactive. Inconclusive results are not listed. Calls of active or inactive are those of the source. Unless noted, calls follow the shape of the dose curve; as a rule, active = well fitted curve in the direction sought with a large enough effect in the repeat runs; inconclusive = weak or mixed curves; inactive = no such curve, though single readings can be large; an effect the other way counts as inactive or inconclusive.
% is scaled to controls: 0 for no effect and ±100 for the full control effect.

Take `Cc1cccc(Br)c1`: the Potency result in experiment [1], in experiment [2], in experiment [3], in experiment [4], in [5] and in experiment [6] was “inactive” in each case. Further, the Potency entry in experiment [7] and in [8] was “inactive” throughout.
For `Cc1ccc(N)cc1O`, the Potency result in experiment [9], in experiment [2], in experiment [3], in experiment [4], in [6] and in experiment [7] was “inactive” each time. Besides, the Potency result in experiment [10] is “inactive”. Further, the Potency in experiment [5] was 17.2 µM (active).
On to `O=C(O)Cc1ccc(OCCNC[C@H](O)c2ccccc2)cc1`, for which the Potency result in [9], in experiment [2], in [3], in experiment [4], in [5] and in [6] was “inactive” in each case. In addition, the Potency result in experiment [7], in experiment [8] and in experiment [10] was “inactive” in each case.
As to `c1ccc(Sc2ccccc2)cc1`, the Potency result in experiment [9], in experiment [2], in [3], in experiment [4], in [6] and in experiment [7] was “inactive” each time. The Potency result in experiment [8] and in experiment [10] was “inactive” each time.
Turning to `O=Nc1ccc(NO)cc1`, the Potency result in [9], in experiment [2], in experiment [3], in experiment [4], in [7] and in [8] was “inactive” in each case. Further, the Potency entry in experiment [10] was “inactive”. Moreover, in [5], the Potency is 50.5 µM (active).
For `C=C1C(C)(C)[C@@]2(Cl)C(Cl)[C@]1(Cl)C(Cl)(Cl)C2(Cl)Cl` (some centres not stated), the Potency entry in experiment [9], in experiment [4], in [6], in [7], in experiment [8] and in [10] was “inactive” each time. Further, the figures for the Potency in experiment [2] and in experiment [5] were 67.3 µM (active) and 12 µM (active), respectively.
Turning to `O=Cc1ccc(F)cc1`, the Potency entry in experiment [9], in experiment [2], in experiment [3], in experiment [4], in experiment [6] and in [7] was “inactive” in each case. In addition, the Potency result in [8] and in experiment [10] was “inactive” in each case.
As for `CNC(=S)NN`, the Potency entry in experiment [9], in experiment [2], in experiment [3], in experiment [4], in experiment [7] and in experiment [8] was “inactive” in each case. Also, the Potency result in experiment [10] was “inactive”.
Turning to `CCCSS/C(CCO)=C(\C)N(C=O)Cc1cnc(C)nc1N`, the Potency entry in [9], in experiment [2], in experiment [3], in experiment [4], in experiment [5] and in experiment [6] was “inactive” throughout. Moreover, the Potency entry in experiment [7], in experiment [8] and in experiment [10] was “inactive” in each case.
Turning to `Cc1occc1SSc1ccoc1C`, the Potency entry in experiment [9], in [2], in experiment [4], in experiment [5], in [7] and in experiment [8] was “inactive” throughout. Further, the Potency result in experiment [10] is “inactive”.
With `Cc1ccc2ccc3cccc4ccc1c2c34`, the Potency entry in [9], in experiment [2], in [3], in [4], in experiment [6] and in experiment [7] was “inactive” throughout. Besides, the Potency result in [8] and in [10] was “inactive” each time. Moreover, in [5], the Potency is 38.5 µM (active).
Turning to `COc1ccc2sc(C(=O)Nc3nnn[nH]3)c(OC(C)C)c2c1`, the Potency result in experiment [9], in [4], in [6], in experiment [7] and in experiment [8] was “inactive” each time. In experiment [2], the Potency was 24.2 µM (active).
`CN1CCN(C2Cc3ccccc3Sc3ccc(Cl)cc32)CC1` (configuration not stated): the Potency entry in experiment [9], in experiment [3], in [4], in experiment [6], in experiment [7] and in experiment [8] was “inactive” each time. Also, the Potency entry in experiment [10] is “inactive”. For the same compound, the Potency in experiment [2] is 29.8 µM (active).
For `CCOC(=O)[C@@](C)(N)Cc1ccc(O)c(O)c1`, the Potency result in [9], in [2], in experiment [3], in [4] and in [5] was “inactive” each time. For the same compound, the fluorescence, relative to Rose Bengal in [6] is -0.208% [at 18.6 µM]. The fluorescence, % of fluorescein control in experiment [7] is -0.17% [at 18.6 µM]. Further, the fluorescence, % of triamterene in experiment [8] was 0.197% [at 18.6 µM]. Also, the fluorescence, % of fluorescent control in experiment [10] was 0.559% [at 18.6 µM].
Consider `Oc1ccc(-c2ccccc2)c(Cl)c1`, for which the Potency result in [9], in experiment [3], in experiment [6], in experiment [7], in [8] and in experiment [10] was “inactive” in each case. Further, the Potency in [2] was 61.1 µM (active); in experiment [5], 8.63 µM (active).
Regarding `Cc1c(C)n(Cc2ccccc2)c2ccc(C(=O)OCCN(C)C)cc12`, the Potency result in experiment [9], in [2], in experiment [3], in experiment [4], in [6] and in experiment [7] was “inactive” throughout. Also, the Potency entry in [8] and in experiment [10] was “inactive” throughout.
`NCCCCCCNCCCCCCN`: the Potency entry in experiment [9], in experiment [2], in [3], in experiment [4], in experiment [5] and in experiment [6] was “inactive” throughout. In addition, the Potency result in experiment [7], in [8] and in experiment [10] was “inactive” each time.
In the case of `O=C1NC2CCCCN2C12CCN(CCCN1c3ccccc3CCc3ccc(Cl)cc31)CC2` (configuration not stated), the Potency result in experiment [9], in experiment [2], in experiment [4], in experiment [5], in experiment [7] and in experiment [8] was “inactive” in each case. Also, the Potency result in experiment [10] is “inactive”.
For the compound `CCO[Si](CCCSSSSCCC[Si](OCC)(OCC)OCC)(OCC)OCC`, the Potency entry in [9], in experiment [2], in experiment [4], in experiment [6], in experiment [7] and in [8] was “inactive” in each case. The Potency entry in experiment [10] was “inactive”.
Regarding `CCCN(CCc1cccs1)[C@H]1CCc2c(O)cccc2C1`, the Potency entry in [9], in experiment [2], in experiment [3], in experiment [4], in experiment [6] and in experiment [7] was “inactive” in each case. The Potency result in experiment [8] and in [10] was “inactive” in each case. Also, in [5], the Potency is 24.8 µM (active).
`CCN(CC)CCSC(=O)C(c1ccccc1)c1ccccc1`: the Potency result in experiment [9], in experiment [2], in [3], in experiment [4], in [6] and in experiment [7] was “inactive” in each case. Besides, the Potency entry in [8] and in experiment [10] was “inactive” each time.
Regarding `CCCCCCCCCCCCCOP(=O)(O)O`, the Potency result in experiment [9], in experiment [4], in experiment [6], in experiment [7] and in [8] was “inactive” in each case. Moreover, in experiment [2], the Potency is 48.6 µM (active).
`CCN(CC)CCOC(=O)C1(C2CCCCC2)CCCCC1`: the Potency result in experiment [9], in [2], in experiment [3], in experiment [4], in experiment [6] and in experiment [7] was “inactive” throughout. Moreover, the Potency entry in [8] and in [10] was “inactive” each time.
As to `CC(NCCC(c1ccccc1)c1ccccc1)c1ccccc1` (configuration not stated), the Potency result in [9], in experiment [4], in experiment [7], in [8] and in experiment [10] was “inactive” each time. Moreover, the Potency in experiment [2] is 29.8 µM (active); in experiment [5], 8.8 µM (active).
For `CCCCCCC(C)Nc1ccc(Nc2ccccc2)cc1` (configuration not stated), the Potency result in experiment [9], in [3], in experiment [6], in experiment [7], in [8] and in experiment [10] was “inactive” in each case. Moreover, the Potency was 54.5 µM (active) in experiment [2] and 30.6 µM (active) in [5].

For the origin of these results see PubChem BioAssay (Tox21).
